Drawing on ChEMBL document CHEMBL4513216, “Probing the Open Global Health Chemical Diversity Library for Multistage-Active Starting Points for Next-Generation Antimalarials” (ACS Infect Dis, 2020), this text covers INHIBITION for 112 compounds.

Screen size: about 69,000 compounds; about 8,600 (12%) showed an effect of 50% or more. The entries come from a sample that favours strong results as a whole.

For the experiment, the system named is Plasmodium berghei. As to the kind of experiment: Screen against P. berghei liver stage (PbLuc), transformed with Luciferase, at 10uM. Conditions: tested at 10 uM. It is filed as functional, HepG2.
In the case of `Cc1ncnc2c1CCN(C(=O)CN(C)C)CC2`, the INHIBITION is 46.7%.
Turning to `CC(C)NC(=O)c1nc(COc2ccc3c(c2)OCO3)no1`, the INHIBITION is 32.8%.
As to `COCC1CN(Cc2ccc(OC)cc2)Cc2nnn(CC3CC3)c21` (configuration not stated), the INHIBITION amounted to 18.7%.
As for `CCn1c(C)cc(C(=O)N2CCCC(C(=O)c3nccn3C)C2)c1C` (configuration not stated), the INHIBITION turned out to be -1.09%.
In the case of `COc1cccc(S(=O)(=O)N2CCCCC2CCN2CCOCC2)c1` (configuration not stated), the INHIBITION turned out to be 22.6%.
With `CCS(=O)(=O)N1CCC(c2nn(CCN(C)C)c3ncccc23)C1` (configuration not stated) the figure was 9.63%.
As to `COCCNc1cccc(C2CCCN2)n1` (configuration not stated), the INHIBITION was -31%.
`COCCNc1nc(C2CCCC2)nc2c1CCNCC2`: the INHIBITION turned out to be -39.9%.
As to `Cc1ccc(-c2c(C(=O)NC3CCN(C)CC3)csc2C)cc1`, the INHIBITION is given as 68.4%.
On to `CNc1nc(C)c(C(=O)N2C[C@@H](C(=O)O)[C@H](C3CC3)C2)s1`, for which the INHIBITION is given as 83.8%.
As to `CCN1CCC2(CC1)C(=O)N(c1ccc(C)nc1)CCN2CC(C)C`, the INHIBITION was 36.4%.
With `Cc1cc(O)c(OCC(=O)/N=c2\[nH]cc(C)s2)cn1` the figure was -48.2%; with `CCOC1(C)C(=O)c2ccccc2N1Nc1ccccc1C(=O)CC` (configuration not stated), 67.3%.
`COC(C(=O)NC1CC1)c1ccccc1` (configuration not stated): the INHIBITION is -35.9%.
For `CC(C)Cc1cc(NC(=O)c2ccccn2)n(C)n1`, the INHIBITION was 37.4%.
`CN1CCN(C(=O)c2ccnc(N3CCOC(C(F)(F)F)C3)c2)CC1` (configuration not stated): the INHIBITION was -14.1%.
With `Cc1cnc(-c2nc(NC3CCCC3)ncc2-c2onc(C)c2C)cn1` the figure was -29.8%; with `Cc1cc(C(=O)Nc2ccc3c(c2)N(C)CCN(C)C3)on1`, 44.2%; with `O=C1CC2(CCN(CCCF)CC2)CN1Cc1cc(F)cc(F)c1`, 75.7%.
`CCC(=O)N1CCC(Cc2cc(Nc3ncccn3)ncn2)CC1`: the INHIBITION turned out to be 49.6%.
`O=C(NC1CC1)C(c1ccccc1)N1CCN(Cc2ccc(Cl)s2)CC1` (configuration not stated): the INHIBITION is reported as -65%.
Regarding `CCc1cc(NCCCN(C)C2CCCC2)ncn1`, the INHIBITION came out at -13.1%.
With `CC(=O)N1CC2(CCN(c3nccc4ccccc34)CC2)CC1C(=O)O` (configuration not stated), the INHIBITION was found to be 29.2%.
The same measure for `COc1cccc(NC(=O)NC2(c3noc(CN(C)C)n3)CCCC2)c1`: 16.2%.
In the case of `CCn1cc(CN2CCC(NS(C)(=O)=O)CC2)cc1C#N`, the INHIBITION turned out to be 62.4%.
As for `Cc1nc(CNC(=O)Nc2cc(F)ccc2N2CCN(C)CC2)no1`, the INHIBITION worked out at 52.7%.
With `Cc1ccccc1C(=O)NC1CCN(c2cnn(C)c2)C1=O` (configuration not stated), the INHIBITION came out at 11.7%.
For the compound `CCn1cc(C(=O)NCc2ccc3c(c2)OCO3)c(C)n1`, the INHIBITION is reported as 3.52%.
The same measure for `CS(=O)(=O)Cc1ccc(C(=O)Nc2ccc3c(c2)C(=O)NC3)cc1`: 37.9%.
With `Cc1c(NCc2ccccc2C#N)cccc1S(=O)(=O)NC1CC1`, the INHIBITION is listed as 64.9%.
With `CCN(C(=O)CCc1ccccc1)C1CC(=O)NC1=O` (configuration not stated) the figure was 9.4%; with `CCCc1n[nH]c(C2CN(C(=O)c3cc4c(s3)CCC4)CCO2)n1` (configuration not stated), 33.8%; with `COC(=O)N1CC(C)=C(C)CN1C(=O)Nc1cccc(Cl)c1`, -28.6%.
Take `Cc1cnc(C)c(N2C[C@H]3OC(=O)N(C4CCCC4)[C@H]3C2)n1`: the INHIBITION is 68.1%.
As to `CC(C)NC(=O)NC[C@H]1OC[C@@H](NCc2ccccc2O)[C@@H]1O`, the INHIBITION is 4.59%.
For `CC(C)COC1CCN(C(=O)c2cc3ccccc3c(=O)[nH]2)CC1`, the INHIBITION is listed as -1.55%.
With `CCN1CC(C(=O)NC(C)(C)C(=O)OC)CC1=O` (configuration not stated) the figure was -10.3%; with `O=C(Nc1cccnc1)C1Cc2nc(-c3ccsc3)sc2N1CC1CC1` (configuration not stated), 60.9%.
For the compound `CNC(=O)N1C[C@@H]2C[C@H](C(=O)Nc3ccccc3)[C@H](C1)O2`, the INHIBITION amounted to 62%.
For `Cc1n[nH]c(C)c1CN1CCC(c2cc(C(C)C)n[nH]2)CC1`, the INHIBITION is reported as 13.9%.
With `Cn1ncc(N2CCOC(CCNC(=O)NC(C)(C)C)C2)cc1=O` (configuration not stated), the INHIBITION is listed as 71.2%.
Turning to `Cc1nnc(N2CC[C@H](OCC3CC3)[C@@H](Cc3ccccc3)C2)s1`, the INHIBITION was 41.4%.
`Cc1cc(C(=O)NC2CCc3c(ccc(=O)n3CC(C)C)C2)no1` (configuration not stated): the INHIBITION is 2.7%.
In the case of `CN(C)C(=O)c1nc2c(n1C)CCN(Cc1ccccc1)C2`, the INHIBITION was determined as -31.4%.
As for `CN(c1cccnn1)C1CCN(C(=O)Cc2c[nH]c3ccccc23)CC1`, the INHIBITION was determined as 36.1%.
As to `Cc1ccc(S(=O)(=O)N(C)CC(C)O)c(F)c1` (configuration not stated), the INHIBITION was found to be 6.99%.
With `O=C(Cc1ccc2c(c1)OCC2)Nc1nc(C(F)(F)F)n[nH]1` the figure was 28.6%; with `O=C(c1ccc(O)cc1)N1C[C@@H]2CCN(c3cccnc3)C[C@@H]2C1`, 46.2%; with `COC(=O)[C@H](C)NC(=O)COc1nn(C)c2nc(C)cc(C)c12`, -10.2%.
With `Cc1cccc(CN2CCc3onc(Cn4cccc4)c3C2)n1`, the INHIBITION came out at 31.5%.
Take `Cc1nnc([C@]23COC[C@H]2CN(Cc2cnn(C)c2)C3)o1`: the INHIBITION came to 23.1%.
Regarding `Cc1nccn1CCC1CCN(C(=O)C2CC3(CCNCC3)CN2)CC1` (configuration not stated), the INHIBITION is 33.9%.
With `O=S(=O)(c1ccc(F)c(F)c1)n1cc(Cl)cn1` the figure was 42.1%; with `COCC1CN(C(=O)Cc2ccccn2)Cc2ncnn2C1` (configuration not stated), 64.9%; with `N[C@@H]1c2ccccc2C2(CCN(c3cc(C(F)(F)F)ccn3)CC2)[C@H]1O`, 58.8%.
With `FC(F)(F)COc1ccc(CSCc2ccon2)cn1`, the INHIBITION stood at 24%.
Regarding `Cc1cc(C)nc(C2(C)CCCN2CCO)n1` (configuration not stated), the INHIBITION turned out to be -4.6%.
With `Cc1ccc(N(CCC#N)C(=O)CN2CCCC2c2cccs2)cc1` (configuration not stated), the INHIBITION is given as -3.48%.
Turning to `CCn1cnnc1CNC(=O)NC(c1ccc(OC)cc1)C1CC1` (configuration not stated), the INHIBITION came out at 32.5%.
In the case of `CCS(=O)(=O)N1CCC(NC(=O)c2ccccc2O)CC1`, the INHIBITION is reported as -33.32%.
With `COc1ccncc1NCc1ccsc1` the figure was 71.3%.
As for `Cn1cc(CN2CCOC[C@H]2c2nc(C(C)(C)C)co2)c2ccccc21`, the INHIBITION is 10%.
In the case of `Cc1cccc(C(=O)N2CCCN(Cc3cscn3)CC2)c1`, the INHIBITION stood at -33.7%.
Consider `COc1ccccc1CNc1cnn(CC(F)F)c1`, for which the INHIBITION is 14.5%.
`Nc1no[n+]([O-])c1C(=O)NCc1ccco1`: the INHIBITION stood at 5.7%.
In the case of `CSCCC(NC(=O)c1ccc2ccccc2n1)C(=O)NC1CC1` (configuration not stated), the INHIBITION is reported as 43.7%.
With `CCc1nc(C)cn1C(=O)Nc1ccccc1` the figure was 48.6%.
As to `Cc1n[nH]c(C)c1-c1cnc(CC2CCN(C(C)C)CC2)cn1`, the INHIBITION was determined as 23.2%.
Take `CN(C)CCN(C)C(=O)c1cn(CC2CCCCC2)nn1`: the INHIBITION is -9.54%.
Take `CCn1cnnc1C1CCN(C(=O)c2cccc(OC)c2OC)CC1`: the INHIBITION is given as 22.3%.
With `Cc1cnn(CCNCc2nnc(-c3ccccc3)o2)c1` the figure was 31.3%; with `CCc1cnccc1C(=O)NC1CCN(C(=O)C2CCCCC2)CC1`, 38.7%.
As to `O=C(c1ccoc1)N1CCCC2(CCC(=O)N2Cc2ccncc2)C1` (configuration not stated), the INHIBITION is listed as 51.2%.
With `O=C(Nc1ccccc1-c1cccs1)N1CCOCC1` the figure was -11.6%; with `CC1CCc2nc(O)c(C(=O)NCCc3cccs3)cc2C1` (configuration not stated), -111%; with `CC(C)[C@@H]1CN(c2ncc(F)cn2)C[C@H]1NS(=O)(=O)N(C)C`, 41.7%.
Consider `CN1CCc2[nH]nc(C(=O)N3CCCC4(CC3)CNC(=O)O4)c2C1` (configuration not stated), for which the INHIBITION was 46.1%.
Turning to `Cc1cc(CN2CCC(C3CCN(CCc4ccccc4)CC3)C2)[nH]n1` (configuration not stated), the INHIBITION is 9.63%.
For `COCc1nc(C(=O)NS(=O)(=O)c2ccc(C)c(C)c2)cs1`, the INHIBITION is on record as -1.7%.
On to `Cc1noc(-c2ccnc(Oc3cccc(CN4CCCC4)c3F)c2)n1`, for which the INHIBITION came out at 83.3%.
With `CCC1=N[C@@]2(CC[C@@H]3CN(CC(=O)N(C)C)C[C@@H]32)C(=O)N1CC1CC1`, the INHIBITION is on record as -3.95%.
As to `CCn1ccnc1CN1CCN(CCCS(C)(=O)=O)CC1C` (configuration not stated), the INHIBITION is listed as 8.31%.
On to `COc1ccc(CC(=O)N2CC[C@@H]3[C@H](CC2)N(C)CCS3(=O)=O)cc1`, for which the INHIBITION amounted to 18.5%.
As for `Cc1ncsc1CN1CC[C@H]2OCC[C@@]2(C(=O)NCC2CC2)C1`, the INHIBITION was determined as 53.4%.
For the compound `COCCNC(=O)C1CN(Cc2csc(C)n2)Cc2ccnn2C1` (configuration not stated), the INHIBITION was determined as 62.5%.
Consider `NC(=O)COc1ccc(C(=O)N2CCCC(n3ccnc3)C2)cc1` (configuration not stated), for which the INHIBITION is recorded as -19.4%.
With `CC=C(C)C(=O)NS(=O)(=O)c1ccc(C(F)(F)F)cn1`, the INHIBITION is 13.8%.
The same measure for `Cn1cc(NS(=O)(=O)c2ccc(C(F)(F)F)cc2)ccc1=O`: 60.5%; for `COc1ccc(CNc2c(C)nn(C(C)C)c2C)cc1`: 69.3%; for `Cc1noc(C)c1CN1CCc2c(CNc3nccs3)n[nH]c2C1`: 46.6%.
With `CCn1cc(CN2CCCC2c2nc(C(C)C)no2)cc1C#N` (configuration not stated) the figure was 25.8%; with `CN(CCCOc1ccccc1Cl)C(=O)CN1CCNC1=O`, 17%.
Regarding `COCC(=O)N1CC(c2ccnc(Nc3cc(C(F)(F)F)ccn3)n2)C1`, the INHIBITION is recorded as -12.3%.
With `O=C(NCCN1CCCC1)c1cc2c(s1)CCN2C(=O)c1ccccc1`, the INHIBITION is listed as -28%.
Take `Cc1cc(C)cc(N2CCN(Cc3cccnc3)CC2=O)c1`: the INHIBITION amounted to 41.5%.
In the case of `COc1cccc(OC2CN(C(=O)c3ccnc(OC)c3)C2)c1`, the INHIBITION worked out at 49.9%.
Take `CCS(=O)(=O)N1C[C@@H]2CN(Cc3cccs3)CCO[C@@H]2C1`: the INHIBITION came out at 90.7%.
Regarding `N#Cc1ccc(CN2CCCC2Cn2cccn2)c(F)c1` (configuration not stated), the INHIBITION is recorded as 25.6%.
The same measure for `Cc1nc(NC(=O)N(C)Cc2ccsc2)nn1C`: 25.9%; for `CS(=O)(=O)Nc1cccc(C(=O)Nc2ccc3c(c2)C(=O)NC3)c1`: -13.2%.
Take `CCN1CCC2(CC1)OCCN2C(=O)c1ccc(OC)c(Cl)c1`: the INHIBITION is listed as 45%.
On to `CC[C@H]1NCCC[C@]12CCC(=O)N2Cc1ccncc1`, for which the INHIBITION was found to be 17.4%.
For `COCCN1CCC(CN(Cc2ccncc2)C2CCCCC2)CC1`, the INHIBITION is listed as -32.1%.
With `CCN(CC1CCOC1)C(=O)Nc1ccc(N2CCCCC2)nc1` (configuration not stated), the INHIBITION is listed as -8.83%.
With `CS(=O)(=O)CC1(CNc2cc(C#N)c3cc(Cl)ccc3n2)CC1`, the INHIBITION is 6.23%.
As to `Cc1ccccc1C(CNc1ncnc2c1CCNC2)N(C)C` (configuration not stated), the INHIBITION was -2.98%.
`CC(NC(=O)CSCC#N)c1ccccc1` (configuration not stated): the INHIBITION was found to be 55.5%.
Turning to `Cc1noc(C)c1CN1C[C@@H](N(C)Cc2ccco2)[C@H]2OCCC[C@H]21`, the INHIBITION is 20.6%.
`COc1ccccc1OCCCn1c(C)c(C)oc1=O`: the INHIBITION is listed as -10.2%.
For `Cn1c(CN2CCOCC2)cc(=O)c(O)c1CN1CCOCC1`, the INHIBITION is given as 5.58%.
Regarding `CN(c1ccc(Cl)c(C(=O)NCCCN2CCOCC2)c1)S(C)(=O)=O`, the INHIBITION was 63.3%.
On to `CSCC(=O)N1CCC2(CC1)c1ccccc1CC2O` (configuration not stated), for which the INHIBITION amounted to 65.1%.
